Rows were chosen to be rich in hits. Some 2.3% of all compounds tested hit in one or more screens of this group.
IDE cell inh – cellular human IDE inhibition. P14735. inhibition, % at 5.59 µM. HEK cells, FAbetaB cleavage, fluorescence polarization. 320,000 tested, 0.41% active. AID 434962;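 active means percent inhibition above the average of all tested compounds plus 3 SD, set per screening campaign, cut at about 16% in these data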;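 further: IDE supplied by intact live HEK cells; FP after avidin binding of uncleaved biotin substrate so inhibition keeps polarization high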
Rpn11 inh – inhibitors of human proteasome Rpn11; AID 588493; inhibition, % at 20 µM; 360,000 tested, 0.59% active; human 26S proteasome, Ub4-pepOG fluorescence polarization; 20S core pre-blocked with epoxomicin;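 active means inhibition at 20 µM, scaled to each plate's controls, above about 33%, limit read from the data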
Target sequence (O00487 whole entry, looked up): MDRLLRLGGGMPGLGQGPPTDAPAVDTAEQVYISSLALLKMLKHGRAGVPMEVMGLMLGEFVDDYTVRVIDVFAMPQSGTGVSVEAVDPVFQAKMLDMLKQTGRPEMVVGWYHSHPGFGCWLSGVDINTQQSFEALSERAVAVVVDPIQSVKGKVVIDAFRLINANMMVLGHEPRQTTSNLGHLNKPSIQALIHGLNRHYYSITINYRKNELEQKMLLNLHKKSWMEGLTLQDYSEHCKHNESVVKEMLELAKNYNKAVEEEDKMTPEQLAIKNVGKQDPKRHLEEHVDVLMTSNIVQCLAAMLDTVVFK
IDE cell activ – activators of human insulin-degrading enzyme in cells. AID 493087. 340,000 tested, 0.073% active. P14735. activation, % at 5.96 µM. HEK cells, FAbeta-B cleavage, fluorescence polarization; 0% vehicle, 100% cell-free pure enzyme wells;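 active means activation above the mean of all tested compounds plus 3 SD, set per screening campaign, cut at about 17% in these data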
TPT1 inh – inhibitors of Candida albicans tRNA 2'-phosphotransferase TPT1; recombinant caTPT1, FP RNA substrate dephosphorylation; inhibition, % at 5 µM; 300,000 tested, 0.81% active;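 active means inhibition above the mean of all tested compounds plus 3 SD, set per screening campaign, cut at about 24% in these data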
Calb FLC – C. albicans growth modulation with fluconazole; 300,000 tested, 0.57% active; C. albicans CaCi-2 (fluconazole-resistant clinical isolate) + fluconazole, Alamar Blue growth, 48 h; growth inhibition, % (no concentration beside the values);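 active means growth inhibition above about 58% in most replicates, limit read from the data, passing the limit was not always enough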;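 further: all wells also contain fluconazole at 8 µg/ml as a sub-toxic cotreatment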
Rin1 Abl inh – inhibitors of human Rin1-Abl protein interaction; 360,000 tested, 0.4% active; inhibition, % at 7.35 µM; AID 588664; TR-FRET Rin1/Abl binding, biochemical; in the data active means inhibition above about 5%, passing the limit was not always enough
Rin1-Abl confirm – confirmation of inhibitors of human Rin1-Abl interaction. shares compounds with Rin1 Abl inh. 1,300 tested, 49% active. inhibition, % at 7.35 µM. AID 602124. TR-FRET Rin1-Abl binding, purified proteins
GFP quencher – quenches GFP fluorescence, counter-screen for Rin1-Abl inhibitors | shares compounds with Rin1 Abl inh | inhibitors/quenchers counterscreen | inhibition, % at 6.75 µM | 1,300 tested, 8.5% active | AID 602125;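 further: ABL1-eGFP fusion protein alone without its partner RIN1-SBP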
GFP quench DR – quenches GFP in dose response, Rin1-Abl counter-screen; shares compounds with Rin1 Abl inh; AID 602182; GFP fluorescence interference/quenching counterscreen; IC50, µM; 230 tested, under 10 active; call rule not given here;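 further: ABL1-eGFP fusion protein alone without its RIN1 binding partner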
Numbers stand for hits; 0 = inactive; - = no result shown. Unless noted, no stated cut-off is given here; in the data, active means inhibition above about 6.5%; inactive means the rest.

SMILES	IDE cell inh	Rpn11 inh	IDE cell activ	TPT1 inh	Calb FLC	Rin1 Abl inh	Rin1-Abl confirm	GFP quencher	others
CCN(CC(=O)NCc1cccs1)C(=O)c1cccc(S(=O)(=O)Nc2ccccc2Cl)c1	0	0	0	0	0	0	-	-
Cn1cc(/C=C2\SC(=S)N(NC(=O)c3cccc(Cl)c3)C2=O)c2ccccc21	-	-	0	-	-	0	-	-
O=C(COc1cc2oc(=O)c3c(c2cc1Cl)CCC3)N1C[C@H]2C[C@@H](C1)c1cccc(=O)n1C2	0	0	0	0	0	0	-	-
CCCn1c(=O)c2c(ncn2C)n(CCC)c1=O	0	0	0	0	-	0	-	-
CCOC(=O)c1ccc(NC(=O)COc2ccccc2CNC2CCCC2)cc1	0	0	0	0	0	31	34	0	GFP quench DR=0
COC(=O)C=CC(=NNc1ccccc1)c1ccccc1	-	0	0	-	-	9.1	0	0
Cc1[nH]n(-c2ccccc2)c(=O)c1C(c1cccc([N+](=O)[O-])c1)c1c(C)[nH]n(-c2ccccc2)c1=O	0	0	0	0	0	9.1	0	0
Cc1cccc(NC(=O)[C@@H](CC(C)C)NC(=O)[C@@H]2Cc3ccccc3CN2)c1	0	0	0	0	0	30	0	0
COc1cc(S(=O)(=O)Nc2ccccc2)ccc1NC=O	0	0	0	0	0	5.4	0	0
Cc1cc(NC(=O)CSc2nnc3ccc(-c4ccc(F)cc4)nn23)no1	0	0	0	0	0	0	-	-
CC1(C)CC(=O)C(N=Nc2cc3c(cc2[N+](=O)[O-])OCCO3)=C(O)C1	0	0	0	0	0	0	-	-
C=CCN=c1scc(-c2ccco2)n1/N=C/c1ccc(O)c(O)c1O	0	0	0	0	0	10.8	0	7.3
Cc1ccc(-n2c(N)c(-c3nc4ccccc4n3C)sc2=S)cc1	0	0	0	0	0	0	-	-
C[C@@H]1NC(=O)N[C@@H]1CCCCCC(=O)O	0	0	51.2	0	-	91.6	95.3	0	GFP quench DR=0
CCCCN1C(=O)C(CC(=O)NCCN2CCOCC2)CC(C(=O)N(C)C)=C1C (stereo not drawn)	-	0	-	-	-	0	-	-
CCOC(=O)C1(Cc2ccccc2)CCN(Cc2cn[nH]c2-c2ccccc2)CC1	0	0	0	0	0	9.5	0	0
Cc1ccccc1OCCNCC(C)O (stereo not drawn)	0	0	0	0	0	9.0	0	0
COc1cc(=O)[nH]c(SCC(=O)Nc2ccc3ccccc3c2)n1	0	0	0	0	0	12.7	0	0
C=CCn1c(SCC(=O)N2CCOCC2)nnc1C(C)NC(=O)c1ccccc1 (stereo not drawn)	0	0	0	0	0	7.2	0	0
CSc1ccc(CCNC(=O)CN2C(=O)c3cccnc3Oc3ccc(C)cc32)cc1	0	0	0	0	0	0	-	-
Cc1[nH][nH]c(=O)c1C(c1ccc(-c2cccc(Cl)c2)o1)c1c(C)[nH][nH]c1=O	0	0	0	0	0	7.9	8.5	0
CCCC(=O)N1CCCC1(C)C(=O)NCc1ccc(SC)cc1 (stereo not drawn)	-	0	-	-	-	0	-	-
CCOC(=O)Cc1csc(NS(=O)(=O)c2ccc(C(F)(F)F)cc2)n1	0	0	-	0	0	0	-	-
Oc1c(Cl)cc(CN2CCOCC2)c2cccnc12	0	0	0	-	-	7.4	0	0
Cc1ccc(-n2c(SCC(=O)NCc3ccco3)nnc2-c2cccnc2)cc1	0	0	0	0	0	7.4	8.4	0
SMILES	IDE cell inh	Rpn11 inh	IDE cell activ	TPT1 inh	Calb FLC	Rin1 Abl inh	Rin1-Abl confirm	GFP quencher	others
COc1cccc(N2CC(C(=O)Nc3ccc(C(=O)OC(C)C)cc3)CC2=O)c1 (stereo not drawn)	0	0	0	0	0	17	14	0
O=C1Nc2ccccc2Nc2ccccc21	0	0	0	0	0	0	-	-
O=C(O)CC1(CC(=O)Nc2cccc(C(=O)O)c2)CCCC1	0	0	0	0	0	8.0	0	0
Oc1c(C(c2ccccn2)N2CCCCC2)cc(Cl)c2cccnc12 (stereo not drawn)	0	0	0	0	0	21.7	14.1	0
CCOC(=O)/C=C/[C@H]1CC(c2ccccc2)(c2ccccc2)CO1	0	0	0	-	-	0	-	-
Cc1ccc(-n2c(C)cc(C)c(C#N)c2=O)cc1Cl	0	0	0	0	0	0	-	-
Cc1ccccc1-n1c(SCC(=O)c2cc(C)n(C)c2C)nnc1-c1cccnc1	0	0	0	0	0	0	-	-
CCOc1cc(/C=C2/C(=N)N3C(=NC2=O)SN=C3S(=O)(=O)C(C)C)ccc1OC(=O)c1ccco1	0	-	0	0	0	0	-	-
COc1ccc(S(=O)(=O)NC(C)C(=O)NCc2cccnc2)cc1OC (stereo not drawn)	0	0	0	0	0	8.4	0	0
CCCC(C(=O)NC(C)(C)C)N(CCN1CCOCC1)C(=O)CNS(=O)(=O)c1ccccc1 (stereo not drawn)	0	0	0	0	0	0	-	-
Cc1ccc(C(O)c2ncc(-c3cccc(C(F)(F)F)c3)[nH]2)cc1 (stereo not drawn)	-	0	-	-	-	0	-	-
Cc1cc(/C=C(\C#N)c2nc3ccccc3[nH]2)c(C)n1C	0	0	0	0	0	0	-	-
O=C(Nc1cccc(NC(=O)c2cccnc2)c1)c1cccnc1	0	0	0	0	0	8.6	0	0
CN(CC(=O)Nc1cccc(F)c1)C(=O)c1cccc(S(=O)(=O)N2CCN(c3ccc(F)cc3)CC2)c1	-	0	0	-	-	0	-	-
COc1ccc(/C=N/NC(=O)c2ccc(COc3ccccc3Cl)o2)cc1	0	0	0	0	0	0	-	-
Cc1[nH]n(-c2ccccc2)c(=O)c1C(c1ccc(C(=O)O)cc1)c1c(C)[nH]n(-c2ccccc2)c1=O	0	0	0	0	0	17	0	0
O=C(O)c1ccc2c(c1)C(=O)N(c1ccc(Nc3ccccc3)cc1)C2=O	-	0	0	-	0	0	-	-
O=C(c1ccco1)N1CCN(Cc2cc(=O)c(OCc3ccccc3Cl)co2)CC1	0	0	0	0	0	14	10	0

Assay outcomes deposited in PubChem by several laboratories.
